An excerpt weighted towards active compounds, which were near 7.2% of everything screened.
HEK293 tox: kills HEK 293 cells | HEK 293 viability, ATP luminescence (CellTiter-Glo), 48-72 h | Potency, µM (highest dose often 115 µM), for inactives: top-dose activity change, negative = cytotoxicity, most hits filed as inhibitors | 94,000 tested, 6.6% active; also: nearly all actives have a fitted effect of over 60% in size
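Pintool-delivered compounds were incubated with HEK 293 cells (250 cells/well) at 37 degree Celsius for 48 or 72 hr. ATP-dependent luminescence (CellTiter-Glo) then reported remaining viable cells.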
hNpr1 antagonist: blocks ANP-stimulated signaling of human Npr1 receptor; P16066; HEK293 hNpr1 GloSensor cGMP, ANP-stimulated luminescence; Potency, µM (series often up to 46.3 µM), without a hit: at the top dose activity change, negative = inhibition, hits mostly inhibitors; 76,000 tested, 1.6% active; calls by dose curve; also: nearly all actives have a fitted effect of over 60% in size
Target sequence (P16066 whole entry, looked up): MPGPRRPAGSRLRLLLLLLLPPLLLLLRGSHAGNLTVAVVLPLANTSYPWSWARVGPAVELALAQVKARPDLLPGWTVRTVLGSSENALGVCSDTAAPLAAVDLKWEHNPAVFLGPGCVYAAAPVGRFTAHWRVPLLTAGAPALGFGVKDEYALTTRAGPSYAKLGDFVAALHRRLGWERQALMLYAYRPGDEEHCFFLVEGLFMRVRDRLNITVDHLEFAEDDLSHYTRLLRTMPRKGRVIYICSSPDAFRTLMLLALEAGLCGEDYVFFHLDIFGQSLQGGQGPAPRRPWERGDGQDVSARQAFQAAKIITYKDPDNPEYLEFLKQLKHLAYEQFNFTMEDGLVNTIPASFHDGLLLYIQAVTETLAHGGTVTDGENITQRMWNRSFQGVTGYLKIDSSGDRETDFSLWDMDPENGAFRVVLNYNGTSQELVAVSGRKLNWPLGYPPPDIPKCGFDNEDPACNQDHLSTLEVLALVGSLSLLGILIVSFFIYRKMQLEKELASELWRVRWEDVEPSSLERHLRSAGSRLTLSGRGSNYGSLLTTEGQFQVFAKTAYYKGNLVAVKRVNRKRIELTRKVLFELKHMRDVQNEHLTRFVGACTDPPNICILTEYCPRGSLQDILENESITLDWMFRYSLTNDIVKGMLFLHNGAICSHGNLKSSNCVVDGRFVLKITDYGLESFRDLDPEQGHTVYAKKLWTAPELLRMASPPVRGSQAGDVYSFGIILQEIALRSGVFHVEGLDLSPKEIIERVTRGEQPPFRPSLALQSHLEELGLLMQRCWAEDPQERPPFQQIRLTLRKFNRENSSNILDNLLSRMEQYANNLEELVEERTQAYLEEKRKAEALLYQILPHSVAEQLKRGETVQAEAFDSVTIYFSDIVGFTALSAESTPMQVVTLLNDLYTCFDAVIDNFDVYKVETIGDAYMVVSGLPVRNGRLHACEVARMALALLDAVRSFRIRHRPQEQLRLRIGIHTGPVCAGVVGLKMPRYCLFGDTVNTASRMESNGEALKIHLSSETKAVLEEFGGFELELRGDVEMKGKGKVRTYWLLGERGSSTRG
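HEK293 cells stably expressing human Npr1 and cGMP GloSensor pGS-40F, loaded 2 h with 2% GloSensor reagent, given compound 30 min at room temperature. Luminescence read before and 20 min after 0.1 nM hNppA.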
SNCA expr inh: SNCA gene expression inhibition | 140,000 tested, 0.17% active | AID 1671194 | HEK-293 SNCA-luciferase knock-in, luminescence, 24 h | Potency, µM (top dose mostly 57.2 µM), inactives show at the highest dose activity change, negative = inhibition, usual class: inhibitors;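 also: plate controls were DMSO cells for no effect and cell-free wells for full effect; nearly all actives have a fitted effect of over 45% in size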
FLuc inh: Photinus pyralis luciferase inhibition; P08659; purified P. pyralis luciferase, luminescence, biochemical; Potency, µM (highest dose often 115 µM), hits mostly inhibitors; 76,000 tested, 2.5% active; AID 1347043; also: nearly all actives have a fitted effect of over 65% in size
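Luminescence read by CCD imaging after purified firefly luciferase (10nM final) was added to substrate buffer holding 10uM D-luciferin and 10uM ATP, pH 7.5, pre-dosed with compound.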
HEK293 viab: cell viability loss counter-screen | HEK-293-SNCA-luc viability, GF-AFC fluorescence, 24 h | Potency, µM (titrated, usually from 57.1 µM), inactives show top-dose activity change, negative = cytotoxicity, most hits filed as cytotoxic | 150,000 tested, 0.12% active | AID 1671193;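 also: 0% = DMSO-treated cells and -100% = medium-only wells without cells; nearly all actives have a fitted effect of over 30% in size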
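HEK-293-SNCA-luc cells (1500/well) plated 24 h, then exposed 24 h to a dilution series; GF-AFC added 30 min at 37C, fluorescence 405/540 nm; normalised to medium-only and DMSO wells, Hill fit.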
NIH3T3 tox: cytotoxic compounds in NIH 3T3 cells; 94,000 tested, 4.3% active; NIH 3T3 viability, CellTiter-Glo ATP luminescence, 48-72 h; Potency, µM (series often up to 96.7 µM), without a hit: top-dose activity change, negative = cytotoxicity, actives largely listed as inhibitors; AID 1345082; also: nearly all actives have a fitted effect of over 55% in size
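Cytotoxicity is measured as loss of cellular ATP: NIH 3T3 cells (400/well) are exposed to compound for 48 or 72 hr at 37 °C, then CellTiter-Glo luminescence is imaged after 10 min at room temperature.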
The depositor's hits bear a star; i = inactive; u = inconclusive; x = no result shown; [ ] = dose if it differs, or a comment. Unless noted, calls follow the shape of the dose curve; as a rule, active = well fitted curve in the direction sought with a large enough effect; inconclusive = small, poorly fitted or top-dose-only effect, or another doubt; inactive = no such curve, though single readings can be large; an effect the other way counts as inactive or inconclusive. Unless noted, % is scaled to controls: 0 for no effect and ±100 for the full control effect; potency is read from the fitted curve at half-maximal effect.

SMILES	HEK293 tox	hNpr1 antagonist	SNCA expr inh	FLuc inh	HEK293 viab	NIH3T3 tox
Cc1ccccc1C(=O)N1CCC(CCC(=O)NCCC(C)C)CC1	-27%	-5%	127%	u	-6%	-24%
Cc1nc2c(c(N3CCCC(COc4cccc(F)c4)C3)n1)CCNCC2 (configuration not stated)	22µM*	-5%	-13%	i	-29%	u
COc1ccc(-c2ccc3ncc(Nc4ccccc4Cl)n3n2)cn1	u	-1%[70.6 µM]	2%[87.6 µM]	i	-6%[87.6 µM]	-16%[138 µM]
NCCCC(=O)N1CCC2(CC1)CN(C(=O)c1ccc(Cl)cc1)CCO2	3%	x	6%	x	1%	32µM*
CC(c1cccs1)N(C)Cc1cccc2ccccc12 (configuration not stated)	112µM*	19%[70.6 µM]	68%[87.6 µM]	u	12%[87.6 µM]	u
COc1ccc(C(=O)NC[C@H]2Cn3c(-c4ccc(Cl)cc4)cnc3CO2)cc1	100µM*	u	u	u	-24%[87.6 µM]	u
COc1ccccc1-c1nnc2ccc(C(=O)NCC(C)C)cn12	3%[172 µM]	x	-14%[87.6 µM]	x	-3%[87.6 µM]	-14%[138 µM]
CSCCNC(=O)c1cc(-c2cccc(C(F)(F)F)c2)c2cccn2n1	u	x	-29%	x	-19%	u
Cc1ccccc1C(=O)NC1CCN(Cc2ccc(-c3ccsc3)cc2)C1 (configuration not stated)	79µM*	x	5%	x	7%	u
C#CCNC(=O)c1nc(-c2cccnc2)c2cnccn12	u	13%[70.6 µM]	8%[87.6 µM]	i	11%[87.6 µM]	-22%[138 µM]
O=C(Nc1ccccc1)N[C@H]1CO[C@H]2[C@@H]1OC[C@@H]2Nc1nccc(-c2cccs2)n1	63µM*	-15%[70.6 µM]	34%[87.6 µM]	u	-16%[87.6 µM]	u
O=[S+]([O-])(NC1CCN(Cc2cccc(-c3cccs3)c2)CC1)c1cccs1	u	x	10%	x	6%[12.5 µM]	u
COc1cccc(Nc2cc3[nH]ccc3c(C(=O)NCc3c(C)cc(C)[nH]c3=O)n2)c1	71µM*	1%[70.6 µM]	1%[87.6 µM]	u	-13%[87.6 µM]	40µM*
O=C(c1ccc(C(F)(F)F)cc1)N1CCn2c(nnc2-c2ccncc2)C1	-2%	x	-7%	x	5%	-12%
Cc1noc(C)c1[S+](=O)([O-])N1CCCC(C(=O)N2CCC(c3nc4ncccc4[nH]3)CC2)C1 (configuration not stated)	-7%	x	-11%	x	5%	-17%
COc1ccc(Nc2ccc3nnc(-c4ccc(C)cn4)n3n2)cc1	71µM*	-7%[70.6 µM]	-3%[87.6 µM]	i	-23%[87.6 µM]	u
CCCOc1ccc(CN2CCc3nc(N(C)C)[nH]c(=O)c3CC2)cc1OC	9%	-1%	-11%	i	0%	i
CN(C)Cc1cc(C[C@@H]2C[C@H](NCc3ccccc3O)C2(C)C)no1	56µM*	-1%[70.6 µM]	-8%[87.6 µM]	i	-24%[87.6 µM]	u
COc1ccc(-c2cc(N3CCCC(NC(=O)c4ccc(C)cc4)C3)n[nH]2)cc1 (configuration not stated)	u	-9%	80%	u	u	u
COc1ccc(-c2[nH]nc3ncc(C(=O)N4CC(O)C4)nc23)c(C)c1	u	-3%[70.6 µM]	-10%[87.6 µM]	i	u	7.9µM*
COc1ccc(CC(=O)N2CCCN(c3cc(-c4ccccc4)[nH]n3)CC2)cc1OC	u	-1%	-27%	i	-11%	-16%
COCCn1nc2n(c1=O)CCN(Cc1ccc3[nH]ccc3c1)CC2	-5%	-1%	-12%	i	-14%	-4%
CC(C)C1NC(=O)CNC(=O)C2CCCN2C(=O)C(Cc2c[nH]c3ccccc23)NC(=O)CNC(=O)C(Cc2ccc(O)cc2)NC(=O)CNC1=O (configuration not stated)	x	x	x	x	-8%[23.9 µM]	x
COc1ccc(CN2CC3(CCN(C(=O)c4cc(-c5ccc(F)cc5)n[nH]4)CC3)C2=O)cc1	89µM*	-15%	-17%	i	-2%	u
COc1ccc(S(=O)(=O)N2CCC3(CC2)CC(CC(=O)NC2CC2)CCO3)cc1 (configuration not stated)	-10%	-2%	15%	i	2%	2%
SMILES	HEK293 tox	hNpr1 antagonist	SNCA expr inh	FLuc inh	HEK293 viab	NIH3T3 tox
O=C(Nc1nccs1)[C@@H]1C[C@@H](c2cccc(C(F)(F)F)c2)N(CC2CCOCC2)C1	u	-20%[70.6 µM]	u	i	-17%[87.6 µM]	79µM*
Cc1ccc(CN2CCOC[C@H](Oc3ccc(C(F)(F)F)cc3)C2)cc1	100µM*	-17%[70.6 µM]	u	i	8%[87.6 µM]	79µM*
Cc1cccc(CC(C)NC(=O)c2ccc3nc(Cc4ccccc4F)oc3c2)n1 (configuration not stated)	u	1%	23%	u	6%	-23%
O=C(Cn1cccc1-c1nc(-c2ccc(F)cc2)no1)N1CCN(c2ccccc2F)CC1	u	-14%	12%	i	-17%	-12%
Cc1cc(-c2nccc3c(=O)cc(N4CCOCC4)oc23)ccn1	-21%[172 µM]	5%[70.6 µM]	42%[87.6 µM]	i	4%[87.6 µM]	32µM*
CC(C)(C)c1cc(C[C@H]2CNCC[C@H]2CC(=O)N2CCC(Cc3ccccc3)CC2)no1	22µM*	3%	8%	i	-15%	28µM*
Cc1cc(C)cc(C(=O)NCCn2cccc2-c2nc(-c3ccc4c(c3)OCO4)no2)c1	u	-14%	9%	u	-19%	u
CC(C)c1noc(C2CCCN(Cc3cn(C(C)C)c4ccccc34)CCC(=O)NCC2)n1 (configuration not stated)	40µM*	-7%	-22%	i	-4%	u
